Values joined by “and” are separate entries in the source; they are usually repeats but may differ in a detail not shown here. Equal entries are not always repeated. Screen size: about 5,500 compounds; about 2,000 (36%) were called active. Not shown: some 18% with an inconclusive outcome. No stated cut-off is given here; in the data, active means normalized growth mostly below about 0.91 (no sharp cut-off); inconclusive means no clear call, values can overlap the other calls; inactive means mostly above about 0.92. The list shows a part of the results.
Assay: chemical genetic growth profiling, strain panel (AID 1159580);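 further: tested at 20 µM; growth read once vehicle control cultures reached saturation at 30 °C; 1 = growth at the plate median or of vehicle wells; lower values mean less growth of the strain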
Conditions: S. cerevisiae deletion strains, growth OD

Measured: normalized growth

CC1CNCCN1S(=O)(=O)c1cccc2cnccc12 (stereo unspecified)
inactive: locus YAL013W, strain DEP1, hits give low values 1.01 and 1 | locus YAL040C, strain CLN3, hits give low values 1.09 and 0.997 | locus YCL061C, strain MRC1 (second series), hits give low values 0.998 and 1.01 | locus YDR150W, strain NUM1, hits give low values 1 | locus YDR363W, strain ESC2, hits give low values 0.993 and 1.01 | locus YER002W, strain NOP16, hits give low values 0.988 and 1.01 | locus YGR078C, strain PAC10, hits give low values 1.01 | locus YMR263W, strain SAP30, hits give low values 1 | locus YNL153C, strain GIM3, hits give low values 0.991 | locus YNL175C, strain NOP13, hits give low values 0.996 and 0.999 | locus YNL197C, strain WHI3, hits give low values 1.01 | locus YNL224C, strain SQS1, hits give low values 1.02 | locus YNL322C, strain KRE1, hits give low values 0.999 | locus YOR083W, strain WHI5 (second series), hits give low values 1 and 1.03 | locus YPL055C, strain LGE1, hits give low values 1.01 | locus YPL241C, strain CIN2, hits give low values 0.996

— PubChem BioAssay AID1159580 (chemical genetic matrix, 2015)
